20 compounds from PubChem BioAssay can be followed below.

Molecules are shown by their SMILES. Values without a mark were called inactive. For some of these results: Results with a measured potency or affinity are listed apart. Calls of active or inactive are those of the source. Unless noted, the rule behind the calls is not given here.

Assay [1] in a line: antimalarial activity against Dd2 strain (AID 2302;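 active = growth inhibition above 50% at the single 2 µM test dose, taken to imply half-maximal potency below 2 µM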;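 note: 0% = DMSO untreated growth and 100% = chloroquine plus artemisinin killed control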). To be noted: P. falciparum Dd2 in RBCs, LDH growth readout, 72 h; at 2 µM; active compounds read high.
Assay [2] can be described thus: HepG2 cytotoxicity, primary screen, cytotoxicity control for P. falciparum antimalarial project, cell-based, ATP luminescence (AID 2303;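 active = inhibition above 50%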;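 note: 0% = DMSO wells and 100% = digitonin-killed cells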). To be noted: HepG2 viability, 24-48 h, at 10 µM, active compounds read high.
Assay [3] concerns the target L-lactate dehydrogenase (Plasmodium falciparum (isolate CDC / Honduras)) (UniProt Q27743). In words: PfLDH activity inhibition – cell lysate, 3D7 strain, counter-screen for P. falciparum growth inhibition project (AID 2304).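 Note: 0% = vehicle and 100% = reference inhibitor.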 Particulars: P. falciparum 3D7 crude extract, LDH APAD/NBT absorbance; at 2 µM; active compounds read high. A general note: A counterscreen serves to expose hits that act by an unwanted route or on another target.

Assay [4] can be described thus: inhibition of 3D7 malaria parasite growth – strain 3D7 (AID 2306).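 Note: 0% = DMSO wells and 100% = chloroquine plus artemisinin control wells.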 Particulars: P. falciparum 3D7 erythrocytic growth, LDH absorbance, 72 h; at 2 µM; active compounds read high.
Assay [5] deals with Calcium-dependent protein kinase 1 (Plasmodium falciparum (isolate 3D7)) (UniProt P62344). The experiment in a line: PfCDPK1 kinase inhibitors, biochemical, TCAMS library (AID 1159585; cut-off not given, nearly all actives have IC50 up to about 0.98 µM;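 note: inhibitors leave more ATP so luminescence rises with inhibition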). To be noted: recombinant PfCDPK1, Kinase-Glo ATP depletion luminescence.
In assay [6] the target is Plasmodium falciparum protein kinase 6 (PK6, PF3D7_1337100) (UniProt Q8IDW1). In words: PfPK6 kinase inhibitors, biochemical, TCAMS library (AID 1159586). To be noted: recombinant PfPK6, Kinase-Glo ATP depletion luminescence.
The target in assay [7] is Protein kinase 7 (PK7), Plasmodium falciparum 3D7 (PF3D7_0213400) (UniProt Q7YTF7). In words: inhibition of Plasmodium PK7 catalytic activity – biochemical, TCAMS antimalarial set, Kinase-Glo luminescence (AID 1159587). Particulars: recombinant PfPK7, Kinase-Glo ATP depletion luminescence.
For assay [8], the target named is Calcium-dependent protein kinase 4 (Plasmodium falciparum (isolate 3D7)) (UniProt Q8IBS5). The experiment in a line: PfCDPK4 kinase inhibitors, biochemical, TCAMS library (AID 1159588; cut-off not given, nearly all actives have IC50 up to about 0.91 µM). Particulars: recombinant PfCDPK4, Kinase-Glo ATP depletion luminescence. (Kinase-Glo measures the ATP left after a reaction by luminescence.)
Sequence of Calcium-dependent protein kinase 4 (Plasmodium falciparum (isolate 3D7)) (Q8IBS5 whole entry, looked up): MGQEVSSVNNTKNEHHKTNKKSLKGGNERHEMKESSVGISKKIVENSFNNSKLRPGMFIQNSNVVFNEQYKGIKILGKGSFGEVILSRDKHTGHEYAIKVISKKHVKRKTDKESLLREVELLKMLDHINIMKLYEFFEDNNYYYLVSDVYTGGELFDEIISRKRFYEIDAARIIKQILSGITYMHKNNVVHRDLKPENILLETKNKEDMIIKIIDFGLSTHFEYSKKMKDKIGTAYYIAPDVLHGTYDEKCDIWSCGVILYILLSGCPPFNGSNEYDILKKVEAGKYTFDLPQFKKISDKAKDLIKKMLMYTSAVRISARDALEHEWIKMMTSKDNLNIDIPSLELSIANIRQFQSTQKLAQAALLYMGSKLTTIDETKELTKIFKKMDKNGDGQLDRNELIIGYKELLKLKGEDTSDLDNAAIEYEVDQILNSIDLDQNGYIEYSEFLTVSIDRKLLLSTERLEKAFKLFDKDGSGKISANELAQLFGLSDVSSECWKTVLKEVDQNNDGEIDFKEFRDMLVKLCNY

Sequence of L-lactate dehydrogenase (Plasmodium falciparum (isolate CDC / Honduras)) (Q27743 whole entry, looked up): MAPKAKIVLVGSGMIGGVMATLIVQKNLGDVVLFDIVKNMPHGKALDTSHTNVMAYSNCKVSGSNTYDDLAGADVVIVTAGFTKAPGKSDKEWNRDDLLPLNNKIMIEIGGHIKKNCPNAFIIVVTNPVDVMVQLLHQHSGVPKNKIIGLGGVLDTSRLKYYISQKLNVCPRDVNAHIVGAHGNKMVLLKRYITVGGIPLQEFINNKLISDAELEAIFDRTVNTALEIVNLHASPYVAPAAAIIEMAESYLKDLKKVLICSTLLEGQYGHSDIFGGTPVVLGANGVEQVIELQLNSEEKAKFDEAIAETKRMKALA
Sequence of Calcium-dependent protein kinase 1 (Plasmodium falciparum (isolate 3D7)) (P62344 whole entry, looked up): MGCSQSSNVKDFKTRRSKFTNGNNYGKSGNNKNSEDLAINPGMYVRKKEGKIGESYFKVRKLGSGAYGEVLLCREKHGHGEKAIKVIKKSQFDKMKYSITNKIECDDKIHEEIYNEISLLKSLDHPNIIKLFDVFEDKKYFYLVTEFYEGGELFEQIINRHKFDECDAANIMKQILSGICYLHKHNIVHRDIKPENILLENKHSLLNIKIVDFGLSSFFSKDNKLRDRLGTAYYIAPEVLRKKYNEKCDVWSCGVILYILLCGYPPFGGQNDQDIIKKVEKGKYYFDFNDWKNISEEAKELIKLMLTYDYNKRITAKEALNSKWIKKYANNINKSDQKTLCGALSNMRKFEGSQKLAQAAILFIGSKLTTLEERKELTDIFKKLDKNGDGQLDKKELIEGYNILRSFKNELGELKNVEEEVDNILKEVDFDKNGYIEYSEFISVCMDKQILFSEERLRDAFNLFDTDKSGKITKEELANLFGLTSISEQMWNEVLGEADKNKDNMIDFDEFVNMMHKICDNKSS
Sequence of Plasmodium falciparum protein kinase 6 (PK6, PF3D7_1337100) (Q8IDW1 1-305): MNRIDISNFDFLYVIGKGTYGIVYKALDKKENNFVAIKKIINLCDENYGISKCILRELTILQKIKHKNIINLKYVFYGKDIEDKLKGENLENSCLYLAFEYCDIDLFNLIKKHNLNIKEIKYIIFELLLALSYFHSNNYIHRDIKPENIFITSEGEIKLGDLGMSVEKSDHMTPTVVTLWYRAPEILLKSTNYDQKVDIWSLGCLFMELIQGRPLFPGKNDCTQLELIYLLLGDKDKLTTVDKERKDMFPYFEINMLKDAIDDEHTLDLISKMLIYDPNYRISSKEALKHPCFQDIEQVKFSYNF
Sequence of Protein kinase 7 (PK7), Plasmodium falciparum 3D7 (PF3D7_0213400) (Q7YTF7 1-343): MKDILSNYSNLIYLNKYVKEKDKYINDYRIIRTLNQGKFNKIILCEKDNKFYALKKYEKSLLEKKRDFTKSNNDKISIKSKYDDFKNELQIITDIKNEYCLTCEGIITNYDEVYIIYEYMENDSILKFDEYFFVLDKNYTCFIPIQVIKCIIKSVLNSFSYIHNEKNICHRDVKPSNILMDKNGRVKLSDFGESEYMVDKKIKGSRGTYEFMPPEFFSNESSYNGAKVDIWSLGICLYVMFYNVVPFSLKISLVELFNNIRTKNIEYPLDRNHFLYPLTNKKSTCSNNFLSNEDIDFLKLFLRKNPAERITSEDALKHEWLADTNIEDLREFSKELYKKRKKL

Usually inhibition stands for the drop in the measured response relative to a control, in per cent. As for `C[C@@H]1CN(c2cnn(Cc3ccc(NC(=O)Nc4ccc(F)cc4[N+](=O)[O-])cc3)c(=O)c2Cl)C[C@H](C)N1`, the growth inhibition in assay [1] is 10%; in assay [4] it was 89% (active). For the same compound, the inhibition in assay [2] was 4%; in assay [3] it was -2%. The outcome in assay [5], in assay [6], in assay [7] and in assay [8] was inactive.
For the compound `COCCn1c(C)nc2ccccc2c1=O`, the growth inhibition was 67% (active) in assay [1] and 89% (active) in assay [4]. Also, the inhibition in assay [2] and in assay [3] was -3% in each case. For the same compound, the outcome in assay [5], in assay [6], in assay [7] and in assay [8] was inactive.
For `COc1ccc(N2CCN(CCCCNC(=O)c3ccc(NC(=O)c4cccc(Cl)c4)cc3)CC2)c(OC)c1`, the growth inhibition in assay [1] is 33%; in assay [4] it was 101% (active). The figures for the inhibition in assay [2] and in assay [3] were 18% and 0%, respectively. Besides, the outcome in assay [5], in assay [6], in assay [7] and in assay [8] was inactive.
On to `O=C1Nc2cccc3c2C1(CCCCN1CCC(c2c[nH]c4cc(C(F)(F)F)ccc24)CC1)CCC3` (stereo not given), for which the values for the growth inhibition in assay [1] and in assay [4] were 79% (active) and 99% (active), respectively. Also, the values for the inhibition in assay [2] and in assay [3] were 99% (active) and 3%, respectively. Moreover, the outcome in assay [5], in assay [6], in assay [7] and in assay [8] was inactive.
Take `CC(C)(CNCc1cccc(Oc2ccccc2)c1)c1nc(-c2ccc(Cl)c(O)c2)c(-c2ccnc(N)n2)[nH]1`: the results for the growth inhibition in assay [1] and in assay [4] were 99% (active) and 97% (active), respectively. The inhibition was 28% in assay [2] and 4% in assay [3]. In addition, the outcome in assay [5], in assay [6], in assay [7] and in assay [8] was inactive.
With `c1cc(CNCCN2CCNCC2)cc(-c2ccc(-c3nc4ccccc4[nH]3)cc2)c1`, the growth inhibition in assay [1] was 11%; in assay [4] it was 98% (active). In addition, the figures for the inhibition in assay [2] and in assay [3] were 3% and -3%, respectively. In addition, the result in assay [5], in assay [6], in assay [7] and in assay [8] was inactive.
As for `FC(F)(F)c1cc(Nc2ccc(Oc3ccccc3)cc2)c2cc(-c3ccncc3)ccc2n1`, the figures for the growth inhibition in assay [1] and in assay [4] were 70% (active) and 102% (active), respectively. Further, the figures for the inhibition in assay [2] and in assay [3] were -12% and -2%, respectively. Besides, the result in assay [5], in assay [6], in assay [7] and in assay [8] was inactive.
As for `CCCOc1ccc(OCCCON2C(N)=NC(N)=NC2(C)C)cc1`, the growth inhibition in assay [1] is 94% (active); in assay [4] it was 96% (active). For the same compound, the inhibition is 59% (active) in assay [2] and 5% in assay [3]. The result in assay [5], in assay [6], in assay [7] and in assay [8] was inactive.
For the compound `O=C(NCCCc1ccccc1)c1csc(C2CCCN(C(=O)c3ccc(O)c(-c4cccc5ccccc45)c3)C2)n1` (stereo not given), the growth inhibition is 98% (active) in assay [1] and 97% (active) in assay [4]. Moreover, the inhibition was 3% in assay [2] and -1% in assay [3]. The result in assay [5], in assay [6], in assay [7] and in assay [8] was inactive.
Consider `O=C(/C=C/c1ccc(Cl)c(Cl)c1)NCCCCCN1CCC(NC(=S)Nc2cccc(Cl)c2)CC1`, for which the growth inhibition in assay [1] was 43%; in assay [4] it was 99% (active). Moreover, the inhibition in assay [2] is 24%; in assay [3], 4%. Also, the result in assay [5], in assay [6], in assay [7] and in assay [8] was inactive.
In the case of `O=C(N[C@H](Cc1ccc(Cl)cc1)C(=O)N1CCN(c2ccnc3cc(Cl)ccc23)CC1)[C@H]1Cc2ccccc2CN1`, the growth inhibition in assay [1] was 41%; in assay [4] it was 85% (active). Besides, the inhibition in assay [2] is 16%; in assay [3] it was 5%. The outcome in assay [5], in assay [6], in assay [7] and in assay [8] was inactive.
As for `Cc1cc(N[C@@H](Cc2ccccc2)C(=O)NCCOc2ccccc2)nc(NCCc2ccccn2)n1`, the growth inhibition in assay [1] is 42%; in assay [4], 92% (active). The inhibition in assay [2] was 12%; in assay [3] it was -2%. For the same compound, the result in assay [5], in assay [6], in assay [7] and in assay [8] was inactive.
Turning to `CC(C)C[C@H](NC(=O)c1cc2ccccc2s1)C(=O)N[C@H]1CCN(Cc2ccc(OC3CCN(C)C3)c(Cl)c2)C1` (stereo not given in full), the growth inhibition is 65% (active) in assay [1] and 97% (active) in assay [4]. The results for the inhibition in assay [2] and in assay [3] were 68% (active) and 2%, respectively. Besides, the result in assay [5], in assay [6], in assay [7] and in assay [8] was inactive.
With `CC(C)Cc1c(O)nc(SCCN2CCOCC2)[nH]c1=O`, the growth inhibition in assay [1] is -5%; in assay [4] it was 88% (active). Moreover, the results for the inhibition in assay [2] and in assay [3] were 19% and 1%, respectively. Besides, the result in assay [5], in assay [6], in assay [7] and in assay [8] was inactive.
As to `O=[N+]([O-])c1ccc(Nc2nc(NN=Cc3ccc(-c4ccc([N+](=O)[O-])cc4)o3)nc(Nc3ccccc3)n2)cc1`, the growth inhibition was 74% (active) in assay [1] and 101% (active) in assay [4]. In addition, the inhibition in assay [2] is -9%; in assay [3] it was -5%. The outcome in assay [5], in assay [6], in assay [7] and in assay [8] was inactive.
In the case of `Cc1ccc(Cn2nc(Cl)c(N3CCCNCC3)cc2=O)cc1NC(=O)Nc1ccc(-c2ccccc2)cc1`, the growth inhibition in assay [1] is 55% (active); in assay [4], 101% (active). The inhibition in assay [2] was 90% (active); in assay [3] it was -1%. Also, the result in assay [5], in assay [6], in assay [7] and in assay [8] was inactive.
Consider `CCN1C(=O)N(CCC(C)C)C2(CCN(Cc3ccc(OC)cc3O)CC2)C1=O`, for which the growth inhibition is 77% (active) in assay [1] and 89% (active) in assay [4]. In addition, the values for the inhibition in assay [2] and in assay [3] were 13% and 4%, respectively. The outcome in assay [5], in assay [6], in assay [7] and in assay [8] was inactive.
As for `COc1ccc(NC(=O)/C=C/c2ccccc2Cl)cc1OCCN1CCC(NCc2cccnc2)CC1`, the growth inhibition in assay [1] was 88% (active); in assay [4], 101% (active). Further, the inhibition is 12% in assay [2] and 1% in assay [3]. Further, the result in assay [5], in assay [6], in assay [7] and in assay [8] was inactive.
Turning to `C[C@H]1CN(Cc2cccc(-c3cc(CNC(=O)c4cccc(CN5CCN(CCOc6ccccc6)CC5)c4)ccc3F)c2)CCN1`, the growth inhibition was 88% (active) in assay [1] and 91% (active) in assay [4]. Further, the inhibition in assay [2] was 59% (active); in assay [3], 4%. Further, the outcome in assay [5], in assay [6], in assay [7] and in assay [8] was inactive.
For `O=C(Nc1ccc(Cl)c(Cl)c1)N1CCC(NCc2cccc([N+](=O)[O-])c2)CC1`, the growth inhibition in assay [1] is 12%; in assay [4] it was 97% (active). Moreover, the inhibition in assay [2] is 8%; in assay [3], 2%. Also, the outcome in assay [5], in assay [6], in assay [7] and in assay [8] was inactive.
